Our source for the z-score and composite z-score values is PubChem BioAssay.

The nature of assay [1]: optical density shifts of acrAB sulA E. coli – strain DRC41, OD650, 48 h, E. coli filamentation inducer project, primary screen (AID 1152).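 Further: E. coli MC1000 strain DRC41 lacking acrAB efflux pump and sulA.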 As to conditions: higher = more signal, called active from +8 up or from −8 down.
The nature of assay [2]: probe aLefty1 binding on compound microarray – biochemical, small-molecule microarray, 635/667 nm fluorescence, primary screen (AID 1153).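 Further: score merges spot fluorescence with signal-to-noise ratio from the scanned slide images.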 To be noted: higher = more signal.
The nature of assay [3]: plasmodial surface anion channel blockers, osmotic lysis – cell-based, P. falciparum Indochina, OD700, 1 h, primary screen (AID 1154). To be noted: P. falciparum Indochina infected RBC osmotic lysis, higher = more signal, called active from +8 up or from −8 down.
Assay [4] in a line: plasmodial surface anion channel blockers, osmotic lysis – cell-based, P. falciparum Indochina, OD700, 2 h, primary screen (AID 1155).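 Further: lysis reports solute entry through the parasite surface anion channel PSAC.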 As to conditions: P. falciparum Indochina infected erythrocytes, higher = more signal, called active from +8 up or from −8 down.
Assay [5] in a line: changes in parasitized red cell lysis, either direction – P. falciparum Indochina, OD700, 3 h, PSAC antagonist project, primary screen (AID 1156). To be noted: P. falciparum-infected erythrocytes, osmotic lysis, higher = more signal, called active from +8 up or from −8 down.
The nature of assay [6]: plasmodial surface anion channel blockers, osmotic lysis – cell-based, P. falciparum Indochina, OD700, 18 h, primary screen (AID 1157). To be noted: P. falciparum Indochina infected erythrocytes, osmotic lysis OD700, 18 h; higher = more signal, called active from +8 up or from −8 down.
Assay [7] can be described thus: S6 kinase pathway phospho-S6 level changes – cell-based, A549, cytoblot, luminescence, serum-stimulated, primary screen (AID 1158).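 Further: serum-stimulated A549 lung adenocarcinoma cells; signal is phosphorylated S6 detected by cytoblot immunostaining with HRP secondary.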 To be noted: 5 h, higher = more signal.
Assay [8] concerns the target NADPH oxidase 2 (Homo sapiens) (UniProt P04839). Briefly: compounds shifting NOX2 Amplex Red fluorescence – cell-based, HEK293-NOX2, PMA-stimulated, NOX inhibitor project, primary screen (AID 1159). Further: test concentration not given here. As to conditions: 45 min, higher = more signal, called active from +8 up or from −8 down.
For assay [9], the target named is NADPH oxidase 4 (Homo sapiens) (UniProt Q9NPH5). Kind of assay: compounds shifting NOX4 Amplex Red fluorescence – cell-based, HEK293-NOX4, tetracycline-induced, NOX inhibitor project, primary screen (AID 1160). As to conditions: HEK293-NOX4, Amplex Red H2O2 fluorescence, 45 min; higher = more signal, called active from +8 up or from −8 down.
Chain of NADPH oxidase 4 (Homo sapiens) (Q9NPH5 whole entry, looked up): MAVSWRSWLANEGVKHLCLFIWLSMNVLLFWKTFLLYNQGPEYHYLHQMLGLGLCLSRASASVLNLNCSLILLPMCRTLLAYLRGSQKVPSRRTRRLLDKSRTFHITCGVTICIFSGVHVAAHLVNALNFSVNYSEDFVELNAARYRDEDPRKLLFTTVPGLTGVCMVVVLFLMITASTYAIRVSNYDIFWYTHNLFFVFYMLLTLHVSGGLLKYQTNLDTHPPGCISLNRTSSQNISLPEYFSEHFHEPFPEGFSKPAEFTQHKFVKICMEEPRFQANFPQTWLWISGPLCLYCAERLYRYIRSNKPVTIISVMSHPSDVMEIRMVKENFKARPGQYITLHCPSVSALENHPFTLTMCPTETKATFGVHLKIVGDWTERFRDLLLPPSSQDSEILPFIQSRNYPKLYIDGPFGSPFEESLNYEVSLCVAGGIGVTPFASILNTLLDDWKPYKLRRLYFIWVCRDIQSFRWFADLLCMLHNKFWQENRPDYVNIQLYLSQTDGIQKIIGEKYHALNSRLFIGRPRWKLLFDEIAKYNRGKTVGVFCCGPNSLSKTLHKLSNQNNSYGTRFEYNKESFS
Assay [10] addresses NADPH oxidase 5 (Homo sapiens) (UniProt Q96PH1). Briefly: compounds shifting NOX5 Amplex Red fluorescence – cell-based, HEK293-NOX5, NOX inhibitor project, primary screen (AID 1161). To be noted: HEK293-NOX5, ionomycin, 45 min, higher = more signal.
Assay [11] in a line: compound effects on lung adenocarcinoma cell viability – A549, calcein-AM fluorescence, 48 h, basal, profiling panel (AID 1162). Further: test concentration not given here. To be noted: higher = more signal.
Assay [12] can be described thus: compound effects on differentiated 3T3-L1 adipocyte viability – cell-based, 3T3-L1 adipocytes, calcein-AM fluorescence, 48 h, basal, profiling panel (AID 1163). Further: test concentration not given here. To be noted: 3T3-L1 adipocytes viability, higher = more signal.
The nature of assay [13]: compound effects on hepatocellular carcinoma cell viability – HepG2, calcein-AM fluorescence, 48 h, basal, profiling panel (AID 1164). Further: test concentration not given here. To be noted: higher = more signal.
A short description of assay [14]: compound effects on multiple myeloma cell viability – MM1S, calcein-AM fluorescence, 48 h, basal, profiling panel (AID 1165).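 Further: viability of MM1S multiple myeloma cells under basal unstimulated conditions; test concentration not given here.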 To be noted: higher = more signal.
Assay [15] in a line: calcein-AM signal in unstimulated myeloma cells – cell-based, calcein-AM fluorescence, 48 h, PK04 Diversity Set, profiling panel (AID 1166).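 Further: cells grown under basal conditions without added stimulus; test concentration not given here.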 As to conditions: RPMI8226 myeloma viability, higher = more signal.
Assay [16] is described as follows: JC-1 mitochondrial signal, unstimulated HepG2 cells – cell-based, JC-1 fluorescence, 24 h, 100 nL compound, profiling panel (AID 1167). Further: test concentration not given here. As to conditions: HepG2 mitochondrial potential, higher = more signal.
Assay [17] is described as follows: JC-1 mitochondrial signal, unstimulated adipocytes – cell-based, JC-1 fluorescence, 3T3-L1 adipocytes, 24 h, 100 nL compound, profiling panel (AID 1168). Further: test concentration not given here. To be noted: JC-1 mitochondrial fluorescence, higher = more signal, called active from +8 up or from −8 down.
The nature of assay [18]: JC-1 mitochondrial signal, unstimulated myeloma cells – cell-based, JC-1 fluorescence, RPMI8226, 24 h, 100 nL compound, profiling panel (AID 1169). Further: test concentration not given here. To be noted: JC-1 mitochondrial potential fluorescence, higher = more signal.
Assay [19] is described as follows: JC-1 mitochondrial signal, unstimulated MM1S myeloma – cell-based, JC-1 fluorescence, 24 h, 100 nL compound, profiling panel (AID 1170). Further: test concentration not given here. As to conditions: MM1S mitochondrial potential, higher = more signal.
The nature of assay [20]: resazurin metabolic signal in A549 cells – cell-based, resazurin fluorescence, 24 h, PK04 Diversity Set, profiling panel (AID 1171). Further: test concentration not given here. To be noted: A549 viability, higher = more signal, called active from +8 up or from −8 down. In general terms: Resazurin is reduced to fluorescent resorufin, in cell work by metabolically active cells.

Calls of active or inactive are those of the source.

Chain of NADPH oxidase 2 (Homo sapiens) (P04839 whole entry, looked up): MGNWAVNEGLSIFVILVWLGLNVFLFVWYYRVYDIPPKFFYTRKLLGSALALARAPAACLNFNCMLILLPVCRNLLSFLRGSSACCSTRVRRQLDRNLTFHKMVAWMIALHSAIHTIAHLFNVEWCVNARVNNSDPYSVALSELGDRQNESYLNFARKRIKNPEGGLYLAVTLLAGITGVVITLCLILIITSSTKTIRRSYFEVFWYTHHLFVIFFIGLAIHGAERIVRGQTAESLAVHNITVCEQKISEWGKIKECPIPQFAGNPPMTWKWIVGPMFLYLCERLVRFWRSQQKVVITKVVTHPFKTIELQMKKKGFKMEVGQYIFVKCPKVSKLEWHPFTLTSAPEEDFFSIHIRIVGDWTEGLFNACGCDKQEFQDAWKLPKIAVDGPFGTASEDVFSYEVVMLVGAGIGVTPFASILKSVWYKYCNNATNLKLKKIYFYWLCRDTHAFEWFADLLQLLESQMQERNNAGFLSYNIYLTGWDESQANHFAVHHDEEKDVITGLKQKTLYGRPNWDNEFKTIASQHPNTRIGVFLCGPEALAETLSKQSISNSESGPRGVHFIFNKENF
Chain of NADPH oxidase 5 (Homo sapiens) (Q96PH1 whole entry, looked up): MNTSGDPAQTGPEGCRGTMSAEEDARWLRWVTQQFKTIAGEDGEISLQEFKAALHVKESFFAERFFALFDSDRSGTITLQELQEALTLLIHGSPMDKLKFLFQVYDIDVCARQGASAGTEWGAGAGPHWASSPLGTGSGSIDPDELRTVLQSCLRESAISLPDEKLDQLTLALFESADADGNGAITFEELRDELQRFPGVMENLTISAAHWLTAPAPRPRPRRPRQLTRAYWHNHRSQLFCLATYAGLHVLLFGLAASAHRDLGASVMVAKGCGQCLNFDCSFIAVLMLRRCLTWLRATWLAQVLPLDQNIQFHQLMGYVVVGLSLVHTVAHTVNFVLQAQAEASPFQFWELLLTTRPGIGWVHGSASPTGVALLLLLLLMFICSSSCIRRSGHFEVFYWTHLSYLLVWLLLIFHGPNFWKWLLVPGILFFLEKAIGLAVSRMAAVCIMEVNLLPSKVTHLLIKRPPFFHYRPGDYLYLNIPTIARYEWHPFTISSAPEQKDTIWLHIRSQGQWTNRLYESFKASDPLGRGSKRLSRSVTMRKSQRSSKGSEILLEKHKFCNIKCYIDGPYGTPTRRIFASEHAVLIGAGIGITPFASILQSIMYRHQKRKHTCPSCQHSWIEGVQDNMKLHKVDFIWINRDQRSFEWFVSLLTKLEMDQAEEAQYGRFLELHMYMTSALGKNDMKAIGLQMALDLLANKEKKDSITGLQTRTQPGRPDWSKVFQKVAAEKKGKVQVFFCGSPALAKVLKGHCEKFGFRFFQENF

`C=CCC(OC(C)=O)[C@@H]1[C@@H](N(Cc2cc3ccccc3o2)C(=O)c2ccc(-c3ccccc3)cc2)c2cc(OCCCO)ccc2N1C(=O)Cc1ccc(OC)cc1` (stereo not given in full): the z-score in assay [1] was -1.14 (inactive); in assay [3], 0.702 (inactive); in assay [4], 0.701 (inactive); in [5], 0.365 (inactive); in assay [6], 0.703 (inactive); in assay [7] it was 0.3. For the same molecule, the z-score in [8] was -0.0713 (inactive); in assay [9], -0.918 (inactive); in [10] it was 1.09; in assay [11], 0.315; in [12], 0.443; in assay [13] it was 1.04. Further, the z-score in assay [14] was 0.0213; in assay [15] it was -0.226; in [16], 1.23; in [17], -0.76 (inactive); in assay [18], 0.738; in [19], 0.239. Besides, the z-score in [20] is 0.0443 (inactive). In assay [2], this molecule displayed a composite z-score of -0.0547.

Turning to `C=CC1c2cc(O)c(OC)cc2CCN1Cc1ccc([N+](=O)[O-])o1` (stereo not given), the z-score was 1.09 (inactive) in [1]; 7.89 (inactive) in [3]; 1.17 (inactive) in assay [4]; -0.0585 (inactive) in assay [5]; 0.596 (inactive) in [6]; 0.325 in assay [7]. The z-score in [8] was -3.42 (inactive); in assay [9], -3.12 (inactive); in assay [10], -3.25; in assay [11] it was 0.654; in assay [12], -0.187; in assay [13] it was -0.143. Also, the z-score in assay [14] was -0.429; in assay [15], 0.413; in assay [16], -0.22; in assay [17], 0.362 (inactive); in assay [18], -0.0931; in assay [19] it was 0.877. Besides, the z-score in assay [20] was 0.0283 (inactive). Further, in [2], the composite z-score stood at 0.0455.

Consider `Cc1ccccc1C(O)C1C=CC2C(=O)NC(=O)C2N1Nc1ccc(Cl)cc1Cl` (stereo not given), for which the z-score is -1.87 (inactive) in assay [1]; 1.81 (inactive) in assay [3]; 1.35 (inactive) in assay [4]; -1.11 (inactive) in [5]; 0.975 (inactive) in assay [6]; -0.649 in assay [7]. The z-score in assay [8] was -0.254 (inactive); in [9], -4.79 (inactive); in assay [10], -2.02; in [11], -0.235; in assay [12], -0.636; in assay [13], -0.245. The z-score is -2.93 in assay [14]; -1.58 in assay [15]; -2.8 in [16]; -0.879 (inactive) in assay [17]; -0.153 in assay [18]; 0.106 in assay [19]. For the same molecule, the z-score in assay [20] was -0.8 (inactive). In addition, the composite z-score in [2] was 0.219.

For `CC(C)C[C@@H]1NC(=O)[C@@H]2C[C@H](C(=O)NCCCCCC[N+](C)(C)C)[C@H](c3cccc(OCCO)c3)N2C1=O`, the z-score was -0.407 (inactive) in [1]; 6.26 (inactive) in [3]; 1.35 (inactive) in assay [4]; -0.953 (inactive) in assay [5]; 0.376 (inactive) in assay [6]; -0.797 in [7]. Also, the z-score was 2.3 (inactive) in assay [8]; 1.31 (inactive) in assay [9]; 2.51 in assay [10]; -0.895 in assay [11]; 0.137 in [12]; -1.16 in assay [13]. In addition, the z-score is -0.131 in assay [14]; -0.585 in [15]; -1.48 in assay [16]; 0.229 (inactive) in assay [17]; 0.108 in assay [18]; 0.0386 in [19]. Further, the z-score in assay [20] is -0.483 (inactive). Further, in assay [2], the composite z-score turned out to be 0.22.

As to `COc1cc(NN2C(C(O)C3CCCCC3)C=CC3C(=O)N(C)C(=O)C32)cc(OC)c1OC` (stereo not given), the z-score in assay [1] is -1.27 (inactive); in [3] it was 0.713 (inactive); in [4], 0.608 (inactive); in [5], 0.917 (inactive); in [6], 1.34 (inactive); in [7], -0.723. Also, the z-score is -0.904 (inactive) in [8]; -2.73 (inactive) in [9]; -1.7 in assay [10]; -0.536 in assay [11]; -0.0026 in assay [12]; -0.848 in assay [13]. Also, the z-score in assay [14] is -0.197; in [15], 0.436; in [16], -0.326; in assay [17] it was -0.657 (inactive); in assay [18] it was 0.316; in assay [19], 0.144. Also, the z-score in assay [20] is -0.825 (inactive). In assay [2], this molecule yielded a composite z-score of 0.949.

As for `NC(=O)N1C(=O)C2C(C1=O)C1C=C(CCCO)C2C(C2CC2)N1Cc1cccc(OC(F)(F)F)c1` (stereo not given), the z-score in assay [1] is -0.778 (inactive); in [3] it was 1.03 (inactive); in assay [4], 0.275 (inactive); in assay [5] it was -0.351 (inactive); in assay [6], 0.161 (inactive); in [7] it was -0.898. For the same molecule, the z-score in [8] was 0.699 (inactive); in assay [9], -0.685 (inactive); in assay [10], -0.738; in assay [11], -0.307; in assay [12] it was 0.0635; in assay [13] it was 0.801. The z-score in assay [14] was -2.82; in assay [15], 0.0097; in [16], -0.348; in assay [17], 0.418 (inactive); in [18], 0.191; in assay [19], 0.645. Moreover, in assay [20], the z-score was -0.334 (inactive). Moreover, the composite z-score in assay [2] is -0.195.

In the case of `C=CCN1C(=O)[C@]2(O[C@H](CCO)[C@@H]([Si](C)(C)c3ccc(OC)cc3)[C@@H]2C)c2cc(NC(=O)c3ccc(OC)cc3)ccc21`, the z-score in assay [1] is -1.25 (inactive); in [3], 7.31 (inactive); in assay [4], 2.69 (inactive); in [5], -0.357 (inactive); in assay [6] it was 1.3 (inactive); in [7] it was -0.309. Besides, the z-score in assay [8] is -3.97 (inactive); in assay [9], -0.48 (inactive); in assay [10], 1.38; in assay [11], -3.78; in assay [12], -0.562; in assay [13], -4.65. The z-score was -2.69 in [14]; -4.38 in assay [15]; -0.446 in [16]; 0.96 (inactive) in assay [17]; -0.953 in [18]; -2.2 in [19]. For the same molecule, the z-score in assay [20] is -3.7 (inactive). For the same molecule, the composite z-score in assay [2] amounted to 0.0494.

Consider `CCCCCN1CC=CC23O[C@@H]4C=CCOC(=O)[C@@H]4[C@H]2C(=O)N(CCO)[C@@H]3C1=O` (stereo not given in full), for which the z-score in [1] was -0.23 (inactive); in [3], 0.0674 (inactive); in assay [4], 0.31 (inactive); in [5] it was 0.266 (inactive); in assay [6] it was 0.161 (inactive); in assay [7], -0.53. Also, the z-score in assay [8] is 1.52 (inactive); in assay [9], 0.713 (inactive); in assay [10], 1.23; in [11], -0.479; in [12], -0.609; in assay [13], 0.0249. In addition, the z-score in assay [14] was 0.687; in assay [15] it was -0.285; in [16], -0.607; in assay [17], 0.561 (inactive); in [18], 0.174; in assay [19], -0.15. Besides, in [20], the z-score was -0.0273 (inactive). In assay [2], this molecule showed a composite z-score of -0.25.

In the case of `CC(C)CNC(=O)[C@@]1(c2ccc([N+](=O)[O-])cc2)CC(=O)N(C2CCCCC2)[C@@H]1c1ccc(CO)cc1`, the z-score was 0.706 (inactive) in assay [1]; 0.879 (inactive) in assay [3]; -0.189 (inactive) in assay [4]; 0.0352 (inactive) in [5]; -0.013 (inactive) in assay [6]; 0.358 in assay [7]. The z-score was 0.382 (inactive) in assay [8]; 0.581 (inactive) in assay [9]; 0.668 in assay [10]; -0.0452 in [11]; 0.389 in assay [12]; -0.004 in assay [13]. For the same molecule, the z-score is -0.41 in assay [14]; 0.542 in assay [15]; 0.634 in [16]; -0.6 (inactive) in assay [17]; -0.426 in assay [18]; 0.771 in assay [19]. For the same molecule, the z-score in [20] is 0.436 (inactive). Further, the composite z-score in assay [2] was 0.164.
